About 83,000 compounds went through this panel and 20% of them were active in at least one assay; those are over-represented in the sample as a whole.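 Each cell line was grown in a 96-well plate and treated with one concentration of compound for 48 hours. Values below 10 were considered active.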 Values without a mark were called inactive. Active and inactive are the calls of the source.
What was measured:
Assay in all cases: NCI-60 one-dose screen, 48 h (100 = growth as untreated, 0 = no growth, -100 = all killed)
Settings in all cases: 10 µM unless noted
T-47D breast = tested on: T-47D breast
BT-549 breast = tested on: BT-549 breast
MDA-MB-435 melanoma = tested on: MDA-MB-435 melanoma
SW-620 colon = tested on: SW-620 colon
MCF7 breast = tested on: MCF7 breast
HCT-116 colon = tested on: HCT-116 colon
HCC-2998 colon = tested on: HCC-2998 colon
KM12 colon = tested on: KM12 colon

Compound	growth (T-47D breast)	growth (BT-549 breast)	growth (MDA-MB-435 melanoma)	growth (SW-620 colon)	growth (MCF7 breast)	growth (HCT-116 colon)	growth (HCC-2998 colon)	growth (KM12 colon)
COc1cc(OC)c(/C=C/S(=O)(=O)Cc2ccc(OC)c(NC(=O)CCC(=O)NO)c2)c(OC)c1	86.4%	14.5%	-2.23% (active)	21.7%	11.9%	3.5% (active)	10.3%	7.24% (active)
COc1ccc(Cn2cc3c(c2-c2cc(OC)c(OC)c(OC)c2)CCc2c(CN4CCCC4)noc2-3)cc1	42.9%	76%	-39.2% (active)	26.4%	15.5%	18%	24.9%	14.9%
Clc1nc2ccccc2nc1-c1nnc(C2CCCCC2)o1	86%	138%	99.1%	97.2%	37.4%	101%	104%	94.1%
COc1ccc2[nH]cc(-c3csc4nc(-c5ccccc5)cn34)c2c1	30.7%	45.8%	-47.7% (active)	25.1%	11.5%	4.36% (active)	6.03% (active)	11.6%
O=C(NNc1nc2cc(F)ccc2n2c(CN3CCC(O)C3)ccc12)c1cnccn1 (stereo not given)	13%	29.5%	27.8%	24.6%	8.92% (active)	17.9%	38.5%	24.9%
C=CCN(C)S(=O)(=O)/N=C1\NC(=O)NC1=C(Cl)Cl	55.1%	89.1%	34.4%	-61.9% (active)	11.9%	1.54% (active)	40.1%	7.25% (active)
COc1ccc2c(c1)Oc1nc(N)c(C#N)c(N)c1C2Sc1ccc(C)cc1 (stereo not given)	-31.6% (active)	68.4%	-8.09% (active)	-49.5% (active)	-77.7% (active)	-69.1% (active)	-64.2% (active)	52.5%
CCc1cccc2c3c(sc12)C(c1ccc(OC)cc1)C(C#N)=C(/N=C/c1ccc(Cl)cc1)O3 (stereo not given)	12.9%	29.8%	-47.2% (active)	39.4%	19.3%	13%	20%	22.7%
CS(=O)(=O)Nc1cc(-c2ccc3ncc(C#N)c(N[C@H](CO)c4ccccc4)c3c2)cnc1Cl	28.3%	33.9%	47.2%	26.6%	17.7%	25.7%	42.1%	70.2%
CCN1CCN(C(=O)[C@]23CCC(C)(C)C[C@H]2C2=CC[C@@H]4[C@@]5(C)Cc6c([nH]c7ccccc67)C(C)(C)[C@@H]5CC[C@@]4(C)[C@]2(C)CC3)CC1	72.6%	101%	91.4%	98.1%	78.1%	77.7%	106%	86.2%
O=C(CCn1c[n+](CC(=O)c2ccc(F)cc2)c2ccccc21)Nc1cccc2cccnc12	53.9%	69.9%	79%	92.3%	68%	53.1%	87%	76%
O=C(Cn1c(-c2ccccc2)nc2cc(Cl)c(Cl)cc21)N=Nc1c(O)[nH]c2ccc(Cl)cc12	61.5%	56.2%	83.2%	81.9%	71.8%	53.4%	86%	73.8%
CC(C)(C)c1ccc(C(=O)Nc2sc3c(c2C(N)=O)CC/C(=N\O)C3)cc1	1.45% (active)	16.2%	13.6%	17.6%	5.51% (active)	10.5%	34.3%	6.97% (active)
O=C(Nc1ccc(F)c(F)c1)c1cc(-c2ccc(F)cc2F)ccc1O	3.6% (active)	-1.22% (active)	1.2% (active)	12.3%	0.642% (active)	6.45% (active)	15.5%	0.724% (active)
C#CCOc1ccc(/C=N\Nc2nc(-c3ccc(C)cc3)cs2)cc1OC	61.7%	80.7%	91.6%	95.4%	62.5%	88%	101%	85.6%
CC1(C)CC[C@]2(C(=O)N3CCOCC3)CC[C@]3(C)C(=CC[C@@H]4[C@@]5(C)C/C(=C/c6ccco6)C(=O)C(C)(C)[C@@H]5CC[C@]43C)[C@@H]2C1	75.7%	97.4%	88.7%	74.1%	64%	62.1%	103%	95.7%
O=S(=O)(Nc1cccc2ccccc12)c1ccc(-c2cnc(C3CC3)o2)cc1	62.4%	21.3%	-39.9% (active)	24.6%	22%	12.4%	21.3%	10.7%
CCN1CCN(Cc2ccc(C(=O)Nc3ccc(C)c(Oc4ccc(-c5[nH]nc6ncnc(N)c56)cc4)c3)cc2C(F)(F)F)CC1	100%	109%	82%	115%	70.6%	67%	117%	21.2%
Cc1cc(C)c(N2C(=O)CC(Nc3ccc(Cl)cc3Cl)C2=O)c(C)c1 (stereo not given)	93.7%	112%	102%	102%	91%	104%	118%	105%
CCNC(=O)N1CCc2cc(OC)c(OCCc3ccc(OC)c(N)c3)cc2C1c1ccc(C)cc1C (stereo not given)	65.8%	-10.9% (active)	13.4%	23.2%	17.2%	9.82% (active)	20.6%	12.5%
COc1cc(/C=C/C(=O)c2ccc(NC(=O)CSc3nnc(-c4ccc(-c5nc6ccc(Cl)cc6[nH]5)cc4)o3)cc2)cc(OC)c1OC	106%	85.6%	24.1%	87.4%	91.8%	90.5%	96.3%	80.6%
COc1ccc(NC(=O)Nc2ccc3c(ccn3C(=O)c3cccc(F)c3)c2)cc1	75.9%	76.2%	74.9%	60.2%	60.4%	45.8%	86.8%	53%
Cc1occc1-c1nc2s/c(=C/c3ccc(-c4cc(C(F)(F)F)ccc4Cl)o3)c(=O)n2n1	92.7%	108%	101%	101%	90%	102%	106%	99.9%
Cc1cc(C)n(C(=O)c2sc(=S)n(-c3ccccc3)c2N=Nc2c(N)n[nH]c2N)n1	117%	107%	104%	102%	96.7%	100%	110%	107%
O=S(=O)(NCCNc1nccc(-n2cnc3ccccc32)n1)c1ccc(Br)cc1	59.1%	115%	108%	110%	78.4%	99.8%	103%	85.4%
Cc1ccc(NC(=O)CNc2cc(C(N)=O)cc(F)c2C)c(Cl)c1	104%	102%	97.4%	96.8%	87.2%	96.3%	122%	99.1%
NC(N)=Nc1ccc(Oc2cccc(NC(N)=Nc3ccc(Br)cc3)c2)cn1	37.8%	99.2%	72.7%	76%	10.8%	69.2%	79.3%	66.5%
CCNC(=O)N1CCc2cc(OC)c(OCCc3ccc(OC)nc3)cc2C1c1ccc(C)cc1C (stereo not given)	61%	-6.5% (active)	10%	19.6%	14%	8.5% (active)	13%	9.57% (active)
COc1ccc2c(c1)c(CC(=O)[Se]CCC#N)c(C)n2C(=O)c1ccc(Cl)cc1	66.7%	-59.8% (active)	-13.4% (active)	2.84% (active)	2.34% (active)	-16.9% (active)	75.6%	26.5%
CCCSc1nc(Nc2ccc(/C(C)=N\NC(N)=S)cc2)c(C#N)c(-c2ccccc2)n1	63.4%	88.5%	87.5%	84.1%	47.9%	49%	89.5%	54.9%

From PubChem BioAssay (NCI)
